PubChem BioAssay
Active and inactive are the calls of the source.

Columns and labels:
[1] = E. coli DRC41 culture turbidity changes, primary screen, E. coli filamentation inducer project, strain DRC41, OD650, 48 h (AID 1152);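 note: E. coli MC1000 strain DRC41 lacking acrAB efflux pump and sulA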; details: E. coli DRC41 (acrAB sulA), higher = more signal, called active from +8 up or from −8 down
[2] = small-molecule binders of probe aLefty1, primary screen, biochemical, small-molecule microarray, 635/667 nm fluorescence (AID 1153); details: higher = more signal;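 note: score merges spot fluorescence with signal-to-noise ratio from the scanned slide images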
[3] = PSAC antagonists in infected red cells, primary screen, cell-based, P. falciparum Indochina, OD700, 1 h (AID 1154); details: P. falciparum Indochina infected RBC osmotic lysis, higher = more signal, called active from +8 up or from −8 down
[4] = PSAC antagonists in infected red cells, primary screen, cell-based, P. falciparum Indochina, OD700, 2 h (AID 1155);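 note: lysis reports solute entry through the parasite surface anion channel PSAC; channel blockers reduce lysis of infected cells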; details: P. falciparum Indochina infected erythrocytes, osmotic lysis OD700; higher = more signal, called active from +8 up or from −8 down
[5] = osmotic lysis modulators in infected erythrocytes, primary screen, PSAC antagonist project, cell-based, P. falciparum Indochina, OD700, 3 h (AID 1156); details: higher = more signal, called active from +8 up or from −8 down
[6] = PSAC antagonists in infected red cells, primary screen, cell-based, P. falciparum Indochina, OD700, 18 h (AID 1157); details: P. falciparum Indochina infected erythrocytes, osmotic lysis OD700, 18 h; higher = more signal, called active from +8 up or from −8 down
[7] = modulators of S6 phosphorylation in cells, primary screen, cell-based, A549, cytoblot, luminescence, serum-stimulated (AID 1158); details: A549 phospho-S6 cytoblot, 5 h, higher = more signal;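 note: serum-stimulated A549 lung adenocarcinoma cells; signal is phosphorylated S6 detected by cytoblot immunostaining with HRP secondary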
[8] = molecular target: NADPH oxidase 2 (Homo sapiens) (UniProt P04839); assay: NOX2-dependent H2O2 signal modulators, primary screen, NOX inhibitor project, cell-based, HEK293-NOX2, PMA-stimulated, Amplex Red fluorescence (AID 1159); details: 45 min, higher = more signal, called active from +8 up or from −8 down; note: test concentration not given here
[9] = molecular target: NADPH oxidase 4 (Homo sapiens) (UniProt Q9NPH5); assay: NOX4-dependent H2O2 signal modulators, primary screen, NOX inhibitor project, cell-based, HEK293-NOX4, tetracycline-induced, Amplex Red fluorescence (AID 1160); details: 45 min, higher = more signal, called active from +8 up or from −8 down
[10] = molecular target: NADPH oxidase 5 (Homo sapiens) (UniProt Q96PH1); assay: NOX5-dependent H2O2 signal modulators, primary screen, NOX inhibitor project, cell-based, HEK293-NOX5, Amplex Red fluorescence (AID 1161); details: HEK293-NOX5, ionomycin, 45 min, higher = more signal
[11] = A549 cell viability effects, profiling panel, calcein-AM fluorescence, 48 h, basal (AID 1162); details: higher = more signal; note: test concentration not given here
[12] = adipocyte viability effects, profiling panel, cell-based, 3T3-L1 adipocytes, calcein-AM fluorescence, 48 h, basal (AID 1163); details: 3T3-L1 adipocytes viability, higher = more signal; note: test concentration not given here
[13] = HepG2 cell viability effects, profiling panel, calcein-AM fluorescence, 48 h, basal (AID 1164); details: higher = more signal; note: test concentration not given here
[14] = MM1S cell viability effects, profiling panel, calcein-AM fluorescence, 48 h, basal (AID 1165); details: higher = more signal;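 note: viability of MM1S multiple myeloma cells under basal unstimulated conditions; test concentration not given here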
[15] = basal RPMI8226 viability, no added stimulus, profiling panel, cell-based, calcein-AM fluorescence, 48 h, PK04 Diversity Set (AID 1166); details: RPMI8226 myeloma viability, higher = more signal;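 note: cells grown under basal conditions without added stimulus; test concentration not given here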
[16] = basal HepG2 mitochondrial membrane potential changes, profiling panel, cell-based, JC-1 fluorescence, 24 h, 100 nL compound (AID 1167); details: higher = more signal; note: test concentration not given here
[17] = basal 3T3-L1 adipocyte mitochondrial potential changes, profiling panel, cell-based, JC-1 fluorescence, 3T3-L1 adipocytes, 24 h, 100 nL compound (AID 1168); details: JC-1 mitochondrial fluorescence, higher = more signal, called active from +8 up or from −8 down; note: test concentration not given here
[18] = basal RPMI8226 mitochondrial membrane potential changes, profiling panel, cell-based, JC-1 fluorescence, 24 h, 100 nL compound (AID 1169); details: RPMI8226 myeloma, JC-1 mitochondrial potential fluorescence, higher = more signal; note: test concentration not given here
[19] = basal MM1S mitochondrial membrane potential changes, profiling panel, cell-based, JC-1 fluorescence, 24 h, 100 nL compound (AID 1170); details: higher = more signal; note: test concentration not given here
[20] = A549 lung cancer cell viability effects, profiling panel, resazurin fluorescence, 24 h, PK04 Diversity Set (AID 1171); details: higher = more signal, called active from +8 up or from −8 down; note: test concentration not given here

Chain of NADPH oxidase 5 (Homo sapiens) (Q96PH1 whole entry, looked up): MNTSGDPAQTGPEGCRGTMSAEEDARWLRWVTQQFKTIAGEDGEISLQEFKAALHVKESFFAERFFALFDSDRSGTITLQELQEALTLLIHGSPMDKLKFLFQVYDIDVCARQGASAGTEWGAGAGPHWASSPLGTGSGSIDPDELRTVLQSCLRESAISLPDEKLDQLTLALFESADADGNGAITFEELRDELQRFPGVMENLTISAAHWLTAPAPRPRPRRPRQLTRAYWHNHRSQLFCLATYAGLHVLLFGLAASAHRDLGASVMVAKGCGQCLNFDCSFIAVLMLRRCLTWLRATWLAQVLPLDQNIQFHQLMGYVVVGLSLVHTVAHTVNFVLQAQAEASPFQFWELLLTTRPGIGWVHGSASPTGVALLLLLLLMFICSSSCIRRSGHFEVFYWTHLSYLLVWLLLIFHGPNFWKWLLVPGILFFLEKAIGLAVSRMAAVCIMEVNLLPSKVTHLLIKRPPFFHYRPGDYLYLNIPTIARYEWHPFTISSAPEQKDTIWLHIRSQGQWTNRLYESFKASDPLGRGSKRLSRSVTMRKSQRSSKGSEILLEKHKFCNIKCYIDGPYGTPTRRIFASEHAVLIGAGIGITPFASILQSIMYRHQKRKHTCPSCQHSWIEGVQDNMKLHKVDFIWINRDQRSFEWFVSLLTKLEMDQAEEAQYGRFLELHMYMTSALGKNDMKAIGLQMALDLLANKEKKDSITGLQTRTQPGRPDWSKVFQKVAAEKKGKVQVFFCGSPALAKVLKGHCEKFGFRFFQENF
Chain of NADPH oxidase 2 (Homo sapiens) (P04839 whole entry, looked up): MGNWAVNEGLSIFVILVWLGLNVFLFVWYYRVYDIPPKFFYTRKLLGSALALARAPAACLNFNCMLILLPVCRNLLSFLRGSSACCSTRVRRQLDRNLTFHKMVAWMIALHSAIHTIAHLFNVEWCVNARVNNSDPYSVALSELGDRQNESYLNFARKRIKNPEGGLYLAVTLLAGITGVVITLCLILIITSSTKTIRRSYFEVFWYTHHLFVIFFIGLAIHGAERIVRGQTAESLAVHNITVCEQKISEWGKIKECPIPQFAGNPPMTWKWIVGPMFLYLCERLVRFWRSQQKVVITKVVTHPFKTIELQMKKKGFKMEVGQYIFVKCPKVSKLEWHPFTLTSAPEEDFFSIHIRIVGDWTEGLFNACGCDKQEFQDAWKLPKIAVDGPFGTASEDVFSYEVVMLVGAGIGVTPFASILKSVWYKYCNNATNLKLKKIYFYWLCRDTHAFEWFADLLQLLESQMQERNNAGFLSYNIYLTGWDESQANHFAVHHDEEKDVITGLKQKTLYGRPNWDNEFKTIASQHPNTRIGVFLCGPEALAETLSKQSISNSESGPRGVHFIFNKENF
Chain of NADPH oxidase 4 (Homo sapiens) (Q9NPH5 whole entry, looked up): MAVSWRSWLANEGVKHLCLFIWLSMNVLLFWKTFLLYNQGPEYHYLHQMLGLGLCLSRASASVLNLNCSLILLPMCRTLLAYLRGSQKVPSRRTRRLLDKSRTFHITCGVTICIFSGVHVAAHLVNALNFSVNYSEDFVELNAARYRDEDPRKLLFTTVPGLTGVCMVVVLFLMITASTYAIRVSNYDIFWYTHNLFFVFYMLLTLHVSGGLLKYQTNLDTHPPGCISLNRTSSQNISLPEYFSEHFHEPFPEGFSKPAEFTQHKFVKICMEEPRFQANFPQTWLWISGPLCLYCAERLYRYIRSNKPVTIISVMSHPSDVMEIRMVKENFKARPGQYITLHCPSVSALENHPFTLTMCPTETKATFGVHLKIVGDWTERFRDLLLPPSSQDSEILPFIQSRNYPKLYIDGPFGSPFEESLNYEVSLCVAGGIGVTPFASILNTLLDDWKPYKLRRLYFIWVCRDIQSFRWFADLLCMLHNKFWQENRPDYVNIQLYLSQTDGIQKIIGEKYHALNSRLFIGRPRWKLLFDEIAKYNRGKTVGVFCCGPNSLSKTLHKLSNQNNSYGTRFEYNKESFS

SMILES | z-score [1] | composite z-score [2] | z-score [3] | z-score [4] | z-score [5] | z-score [6] | z-score [7] | z-score [8] | z-score [9] | z-score [10] | z-score [11] | z-score [12] | z-score [13] | z-score [14] | z-score [15] | z-score [16] | z-score [17] | z-score [18] | z-score [19] | z-score [20]
CON=C(C)CCN1CCCc2nc(C)c(C)cc21 | -2.33 (inactive) | -0.0601 | 1.03 (inactive) | 0.498 (inactive) | 0.619 (inactive) | 0.49 (inactive) | -0.621 | -1.52 (inactive) | -1.06 (inactive) | -0.493 | 0.604 | 0.542 | 0.926 | -1.56 | -0.0679 | 0.791 | -0.195 (inactive) | 0.538 | 0.11 | 0.161 (inactive)
CCOC(=O)[C@H](CC(C)C)NC(=O)CCC1CC(OC(=O)NCc2ccc3c(c2)OCO3)CC2(CCCC(COC(=O)NCCC(C)C)O2)O1 (stereo not given in full) | -0.213 (inactive) | -0.768 | 2.17 (inactive) | -0.299 (inactive) | -0.443 (inactive) | 0.0255 (inactive) | -0.0096 | 0.246 (inactive) | 0.115 (inactive) | 0.165 | 0.0634 | -0.0921 | -0.231 | 0.473 | 0.403 | 0.449 | 0.135 (inactive) | -0.938 | -0.155 | 0.704 (inactive)
CC(CCN1CCc2nc(-c3ccccc3)c(-c3ccccc3)cc2C1)=NOC(C)CN1CCCc2nc(C)c(C)cc21 (stereo not given) | -0.115 (inactive) | 0.0956 | 3.04 (inactive) | 0.494 (inactive) | 0.959 (inactive) | 0.268 (inactive) | -0.56 | -5.56 (inactive) | -0.946 (inactive) | -3.15 | 1.23 | 0.301 | 0.69 | -2.9 | -0.616 | 6.43 | -1.28 (inactive) | -0.866 | -0.881 | 0.289 (inactive)
CC(CCN1CCCc2nc(C)c(C)cc21)=NO[C@@H](C)c1cn([C@H](CO)Cc2ccccc2)nn1 | 1.15 (inactive) | -0.193 | 0.202 (inactive) | 0.0178 (inactive) | 0.0882 (inactive) | 0.392 (inactive) | 0.137 | -0.588 (inactive) | 0.313 (inactive) | 0.351 | 1.11 | -0.189 | -0.136 | 0.33 | 0.049 | 0.38 | 0.733 (inactive) | -0.0733 | -0.762 | -0.131 (inactive)
COc1ccc(OC[C@@H](CO)OC)cc1 | 0.261 (inactive) | -0.145 | -0.578 (inactive) | -0.348 (inactive) | -0.566 (inactive) | -0.389 (inactive) | -0.51 | 0.712 (inactive) | 0.422 (inactive) | 0.133 | 0.677 | 0.363 | 0.647 | 0.124 | -0.342 | -0.15 | -0.321 (inactive) | 0.104 | 0.674 | -0.551 (inactive)
CC(C)C(=O)N[C@H]1CCCN1C(=O)C=Cc1ccccc1 | -1.05 (inactive) | 0.271 | 1.35 (inactive) | 0.627 (inactive) | 0.632 (inactive) | 0.346 (inactive) | -0.53 | 0.679 (inactive) | 0.913 (inactive) | -0.732 | -0.0724 | -0.578 | 0.176 | -0.903 | -0.1 | -0.541 | -0.288 (inactive) | 0.6 | -0.0562 | 0.182 (inactive)
C=CC[C@@H]1C=C[C@H](Oc2ccc(C)cc2)[C@@H](COC(=O)NCc2cccc3ccccc23)O1 | -0.575 (inactive) | -0.0501 | 2.39 (inactive) | 0.852 (inactive) | -0.508 (inactive) | 0.346 (inactive) | -0.783 | 0.839 (inactive) | -0.187 (inactive) | -0.146 | -0.273 | 0.479 | -0.542 | -1.41 | -1.71 | 0.294 | -0.483 (inactive) | 0.78 | 0.147 | 1.99 (inactive)
CC(=O)OC[C@H]1O[C@H](CC=NO[C@@H](C)c2cn([C@H](CO)Cc3ccccc3)nn2)C=C[C@@H]1OC(C)=O | -0.89 (inactive) | -0.196 | -0.719 (inactive) | -0.429 (inactive) | 0.656 (inactive) | -1.23 (inactive) | 0.703 | -2.05 (inactive) | -2.01 (inactive) | -1.41 | -1.04 | -0.0628 | -0.453 | 0.548 | -0.812 | -0.174 | -0.538 (inactive) | 0.15 | -0.76 | 0.095 (inactive)
CO[C@H]1COC(=O)CCC[C@H](C)[C@H](OC)COC(=O)CC=C[C@@H]1C | 0.928 (inactive) | -0.0626 | -0.972 (inactive) | -1.26 (inactive) | 0.232 (inactive) | -1.45 (inactive) | 1.18 | -0.0777 (inactive) | 0.862 (inactive) | 0.381 | 1.11 | -0.14 | 0.481 | -0.469 | -0.351 | -0.101 | -1.7 (inactive) | 0.226 | -0.982 | 0.285 (inactive)
O=C1C[C@@H](O)[C@@H](O)[C@@H]2[C@@H]3C(=O)N(c4ccc(F)cc4F)C(=O)[C@@H]3CC[C@H]12 | -0.706 (inactive) | -0.147 | -0.0503 (inactive) | 0.0554 (inactive) | -0.737 (inactive) | 0.06 (inactive) | 0.0123 | 1.09 (inactive) | 0.366 (inactive) | -0.158 | -0.529 | 1.42 | 0.0181 | -0.141 | -0.0202 | -0.541 | -0.922 (inactive) | 0.0715 | 0.448 | -0.715 (inactive)
COC(=O)[C@H](C)NC(=O)CCC1CC(OC(=O)NCc2cccc3ccccc23)CC2(CCCC(COC(=O)NCCc3ccccc3OC)O2)O1 (stereo not given in full) | -0.731 (inactive) | -0.193 | 7.29 (inactive) | 1.37 (inactive) | -0.148 (inactive) | 0.494 (inactive) | -0.353 | -0.49 (inactive) | 0.357 (inactive) | 0.512 | -0.932 | -1.02 | -1.44 | -3.38 | -1.79 | -0.525 | -0.309 (inactive) | 0.179 | -1.33 | 0.642 (inactive)
COC(OC)[C@@H](C)[C@H](OC)[C@@H](C)[C@H](OC)c1ccccc1 | 0.215 (inactive) | -0.235 | -0.271 (inactive) | -0.947 (inactive) | -0.75 (inactive) | -1.06 (inactive) | 1.67 | 0.491 (inactive) | 0.153 (inactive) | 0.577 | 2.22 | 0.159 | 0.568 | -0.569 | 0.692 | 0.348 | -0.14 (inactive) | 0.404 | 1 | -0.996 (inactive)
